Screening results from PubChem.
A selection: hits, their analogues and other compounds. The true share with any hit is near 3.6%.
MmCpn inh: M. maripaludis TRiC chaperonin inhibition; purified Mm-Cpn ATPase, ADP Transcreener TR-FRET; Potency, µM (series often up to 76.9 µM), inactives show at the top dose activity, negative = inhibition, usual class: inhibitors; 0.031% of 330,000 active; also: % is scaled to controls: 0 for no effect and ±100 for the full control effect; nearly all actives have a fitted effect of over 80% in size
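TR-FRET (320 nm excitation; 590 and 665 nm emission) reports ADP made from 10 uM ATP by 25 nM enzyme; compounds were preincubated 10 min, reaction run 30 min, both at 37°C.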
Abeta yeast res: restores growth of yeast expressing A-beta42 peptide | yeast expressing A-beta42, growth rescue, OD600, 48 h; response scale: 0% DMSO, 100% iron-clioquinol control | Potency, µM (series often up to 46.1 µM), hits mostly activators | 0.063% of 410,000 active | AID 1347071; also: nearly all actives have a fitted effect of over 55% in size
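Yeast A-beta toxicity model in growth medium with pinned compounds, 48 h at 30 C; growth read as absorbance at 600 nm. Normalized to FeCl3/clioquinol equimolar mix (positive) and DMSO (negative).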
FUS yeast rescue: FUS proteinopathy suppression in yeast | S. cerevisiae FUS-expressing, growth rescue, OD600, 24 h | Potency, µM (series often up to 76.6 µM), most hits filed as activators | 0.24% of 390,000 active;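 also: plate controls were DMSO vehicle for no effect and reference control for full effect; nearly all actives have a fitted effect of over 55% in size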
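FUS-expressing yeast, raffinose-pregrown, induced in 2% galactose minimal medium at OD 0.005; compounds in a dilution series, 24hr at 30C. Growth restoration read as absorbance at 600 nm. CP55940 positive control, DMSO negative.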
ClpP mod: qHTS Assay for Activators of ClpP; 1.9% of 340,000 active; AID 651965, 2013; purified B. subtilis ClpP, FRET peptide cleavage, 20 min; Potency, µM (top dose mostly 57.5 µM), without a hit: at the highest dose activity change, negative = active; ATP-dependent Clp protease proteolytic subunit (Bacillus subtilis (strain 168)), P80244; active = well fitted falling curve with a large enough effect; inconclusive = small, poorly fitted or top-dose-only effect; inactive = no such curve, though single readings can be large or run the other way; also: the source files actives as falling curves though it sought activators and does not explain the sign; nearly all actives have a fitted effect of over 65% in size
Target sequence (P80244 whole entry, looked up): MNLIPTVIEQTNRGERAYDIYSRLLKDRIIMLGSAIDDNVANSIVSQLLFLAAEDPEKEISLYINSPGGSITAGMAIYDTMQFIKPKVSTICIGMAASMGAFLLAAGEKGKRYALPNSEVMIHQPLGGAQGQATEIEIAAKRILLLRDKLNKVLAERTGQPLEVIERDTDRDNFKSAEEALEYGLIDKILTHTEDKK
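Purified B. subtilis ClpP, 10 microg/mL final in Tris/HCl pH8 with KCl, BSA, glycerol and Tween-20, cleaved an Abz/nitrotyrosine-quenched decapeptide. Fluorescence (ex 320, em 430) was read at 0 and 20 min at room temperature. Delta was normalized to 5.8 microM ADEP and DMSO/no-enzyme controls.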
TDP43 rescue: rescues yeast growth from TDP-43 toxicity | TDP-43 expressing yeast growth rescue, BacTiter-Glo, 24 h | Potency, µM (titrated, usually from 46.1 µM), for the others: at the top dose growth rescue (activation), actives largely listed as activators | 1.8% of 410,000 active | AID 652104; also: % of control where 0% means no effect; nearly all actives have a fitted effect of over 50% in size
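Growth rescue of TDP-43-toxic yeast measured as ATP luminescence (BacTiter-Glo). Cells grown to mid-log in raffinose, induced in galactose at OD600=0.02, exposed to compound 24 hr at 30 deg C.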
aSyn yeast inh: alpha-synuclein toxicity inhibition in yeast. Yeast expressing alpha-synuclein, growth rescue, BacTiter-Glo, 24 h. Potency, µM (highest dose often 46.1 µM), for inactives: at the top dose growth rescue (activation), hits mostly activators. 0.14% of 370,000 active. AID 652106; also: % of control where 0% means no effect; nearly all actives have a fitted effect of over 65% in size
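Rescue of yeast growth: cells expressing toxic alpha-synuclein, induced in galactose at OD600 0.02, incubated with compound 24 h at 30 C. ATP luminescence quantified growth; inhibitors of toxicity appear as activators.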
Starred values were filed as active, the others as inactive; i = inactive; ? = inconclusive; · = no result shown; [ ] = another dose, or the depositor's remark. Unless noted, calls follow the shape of the dose curve; as a rule, active = well fitted curve in the direction sought with a large enough effect; inconclusive = small, poorly fitted or top-dose-only effect, or another doubt; inactive = no such curve, though single readings can be large; an effect the other way counts as inactive or inconclusive. Potency is read from the fitted curve at half-maximal effect.

SMILES	MmCpn inh	Abeta yeast res	FUS yeast rescue	ClpP mod	TDP43 rescue	aSyn yeast inh
CC(=O)N1CCc2c(sc3c2c(=O)n(-c2ccccc2Cl)c(=O)n3Cc2cccc(C)c2)C1	·	i	?	0.4%	35.5µM*	·
CCC(O)(C(=O)Nc1ccccc1C(F)(F)F)c1ccccc1OC (centres undefined)	-2.5%	i	i	-1.1%	2.7%	-0.3%
Cc1ccc(OCc2nc(-c3ccc(C(=O)N4CCN(c5cc(Cl)ccc5C)CC4)cc3)oc2C)cc1	·	i	i	0.0%	?	·
CCN(CC)CCCNc1nc2cc(OC)c(OC)cc2c2nc(-c3ccccc3)nn12	0.2%	i	i	31.6µM*	-7.3%	-3.1%
Cc1ccn2c(NCc3ccco3)c(-c3ccccc3)nc2c1	·	·	·	-26.1%	·	-1.7%
CCCCc1ccc(NC(=S)NCc2cccc(OC)c2)cc1	1.5%	10µM*	i	·	-6.4%[0.397 µM]	-17.0%
O=C1c2ccccc2NC(c2ccccc2OCc2ccccc2)N1Cc1ccco1 (centres undefined)	·	·	·	4.2%	·	-2.6%
O=C(c1c(Cl)nc2sccn12)N1CCN(c2cccc(Cl)c2)CC1	1.9%	i	i	0.0%	14.1µM*	-1.4%
Clc1nnc2ccc(-c3ccccc3)nn12	-0.9%	i	i	25.1µM*	17.2%	2.5%
Cc1ccc(CSc2nnc3[nH]c(=O)cc(C)n23)cc1	·	i	i	-6.3%	10.3%	·
Cc1ccc(NS(=O)(=O)c2cc(-c3cc(C)no3)ccc2C(C)C)nc1	-0.4%	i	i	-27.7%	8.0%	-7.1%
COc1ccc(S(=O)(=O)Cc2ccc(C(=O)N3CCN(c4cccc(C)c4C)CC3)o2)cc1	0.8%	i	i	2.9%	25.1µM*	1.2%
CC(=O)c1ccc(NC(=O)N2CCCC(C(=O)c3ccc4c(c3)OCO4)C2)cc1 (centres undefined)	0.2%	i	i	-16.9%	11.7%	15.1%
Cc1ccc2nc(NC(=O)CCn3c(=O)sc4ccccc43)sc2c1	-8.2%	i	i	-1.4%	20µM*	-4.6%
CN(C)CC(=O)N[C@H]1C[C@@H]2O[C@H](CO)CC[C@@H]2O[C@@H]1CCc1ccc(-c2ccc(F)cc2)cc1	·	·	i	·	·	·
CCOC(=O)c1ccc(NC2c3ccccc3C(=O)N2c2ccc(C)cn2)cc1 (centres undefined)	0.0%	i	i	-0.4%	0.0%	3.98µM*
COCc1c(Br)c(C)nc2sc3c(=O)n(-c4cccc(Br)c4)nnc3c12	·	i	i	-0.2%	-3.2%	·
COc1cccc(-n2c(=O)c3c(C)c(C(=O)N(C)C)sc3n(Cc3ccc(F)cc3Cl)c2=O)c1	·	i	i	1.0%	3.5%	·
Cc1ccc(NC(=O)C2CCN(c3cc(C)nc4c(-c5ccc(Cl)cc5)c(C)nn34)CC2)c(C)c1	·	i	i	4.1%	2.0%	·
Cc1ccc2nc3c(c(Nc4ccc(C)c(C)c4)c2c1)CCC3	·	i	i	-5.9%	2.4%	·
O=C(c1ccc2nc(N3CCOCC3)sc2c1)N1CCC(Cc2ccccc2)CC1	1.3%	i	?	-1.1%	25.1µM*	4.6%
CCOC(=O)c1cc(-c2cccs2)nc2onc(C)c12	?	i	i	31.6µM*	1.7%	-0.8%
O=C1Cc2cc(S(=O)(=O)N3CCCCC3)cc3c2N1CCC3	·	i	?	0.5%	15.4%	·
COc1ccc(C)cc1NC(=O)C1CC1c1ccccc1 (centres undefined)	·	i	i	-1.9%	15.8µM*	-29.4%
Cc1ccc(-n2nc(CO)c(C(=O)NC(C)CCCc3ccccc3)n2)cc1C (centres undefined)	·	i	i	35.5µM*	-6.1%	·
SMILES	MmCpn inh	Abeta yeast res	FUS yeast rescue	ClpP mod	TDP43 rescue	aSyn yeast inh
N#Cc1ccc(Cn2c(-c3ccc(F)cc3)noc2=O)cc1	0.6%	i	i	·	·	0.6%
C=CCN1[C@H](CO)[C@H](c2ccccc2)[C@@H]1C#N	·	·	i	·	·	·
CC(=O)c1c(C)oc2c1C(=O)c1ccccc1C2=O	0.0%	i	·	-1.9%	5.01µM*	-3.7%
O=C(CN1CCCCC1)Nc1ccc(NC(=O)c2ccc(Cl)cc2)cc1Cl	-7.2%	i	i	14.1µM*	0.8%	4.9%
Cc1ccc2nc(Cl)cc(=O)n2c1	·	i	·	28.2µM*	0.2%	-5.6%
COc1ccc(NC(=O)COc2ccccc2)cc1Cl	-1.2%	i	i	-0.4%	11.2µM*	-7.6%
COc1ccc(Nc2nc(N3CCOCC3)nc(N3CCOCC3)n2)cc1Cl	0.4%	i	i	-9.6%	15.8µM*	3.7%
COc1cc(NC(=O)c2ccno2)cc(C(=O)Nc2cccc(C(F)(F)F)c2)c1	-7.2%	i	?	0.1%	0.0%	-14.0%
COCCn1c(SCc2ccccc2F)nc2c([nH]c3ccccc32)c1=O	·	i	i	7.6%	10.6%	5.7%
Cc1cc(C)c2nccc(/C=C/c3ccc(N(C)C)cc3)c2c1	·	·	·	1.6%	·	·
CCCCn1c(N)c(N(CCC(C)C)C(=O)CC2CCCCC2)c(=O)[nH]c1=O	3.4%	i	i	2.4%	-24.2%	0.2%
c1ccc(OCCn2c(COc3ccccc3)nc3ccccc32)cc1	·	i	i	-6.4%	33.7%	·
Cn1cc(C(N)=O)c2ccccc21	-1.3%	i	i	-2.9%	17.5%	-4.4%
CCc1ccc2oc(-c3cc(NC(=O)c4cc(OC)c(OC)c(OC)c4)ccc3O)nc2c1	·	i	i	0.7%	?	·
CC(C)CCn1c(=O)c2sccc2n2c(CCCC(=O)NC(C)c3ccccc3)nnc12 (centres undefined)	·	i	i	-14.2%	4.0%	·
Cn1nc(-c2ccccc2)c(C(=O)Nc2ccc(Cl)cc2)c1Cl	1.5%	i	i	-1.1%	3.16µM*	4.5%
CCOc1ccc2c(C)nc(NC3=NC(C)(C)C=C(C)N3)nc2c1	-1.7%	i	i	3.98µM*	-15.8%	-0.1%
CCOC(=O)c1sc2nc[nH]c(=O)c2c1C	-0.1%	i	i	31.6µM*	15.8%	-4.9%
Fc1cccc2sc(Nc3nc4cc5c(cc4s3)OCO5)nc12	-0.5%	i	i	14.1µM*	3.7%	-0.9%
